The list is not random: actives were taken first. Their share in the collection is about 8%.
KB-V1 cytotox – qHTS assay for MDR1-selective chemotherapeutics: Primary screen using the drug-selected MDR subline cells KB-V1. KB-V1 MDR cells viability, CellTiter-Glo, 72 h. Potency, µM (top dose mostly 46.1 µM), usual class: cytotoxic. hit rate 3.4% among 400,000; note: nearly all actives have a fitted effect of over 60% in size
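Cytotoxicity toward P-gp-expressing KB-V1 cells was determined as loss of CellTiter-Glo luminescence after 72 h at 37 degrees C. Compounds were tested in quantitative HTS format across a concentration range, with curves fitted to normalized data.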
HT1080 IDH1KD tx – qHTS for induction of synthetic lethality in tumor cells producing 2HG: qHTS for the HT-1080-IDH1KD cell line | Potency, µM (doses to about 46.1 µM), most hits filed as cytotoxic | HT-1080 IDH1 knockdown viability, ATP luminescence, 48 h | AID 686971, 2013 | hit rate 2% among 360,000
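Cytotoxicity counter-line: IDH1KD HT-1080, 48 h, CellTiter-Glo. Curves classed by r2, magnitude and activity.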
MCF10A rereplic – A quantitative high throughput screen for small molecules that induce DNA re-replication in MCF 10a normal breast cells; hit rate 2.9% among 350,000; MCF 10A DNA re-replication, Hoechst nuclear intensity, 48 h; Potency, µM (titrated, usually from 46.1 µM), most hits filed as activators; note: nearly all actives have a fitted effect of over 50% in size
SW480 rerep – A quantitative high throughput screen for small molecules that induce DNA re-replication in SW480 colon adenocarcinoma cells. SW480 DNA re-replication, Hoechst DNA content imaging, 48 h. Potency, µM (series often up to 46.1 µM), most hits filed as activators. hit rate 1.8% among 340,000. AID 624297, 2012; note: nearly all actives have a fitted effect of over 55% in size
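Treated cells incubate 48 hr (37 C, 5% CO2), are stained 40 min with Hoechst, and nuclear fluorescence is enumerated; a rise in nuclei with high DNA signal marks re-replication.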
KB-3-1 cytotox – qHTS assay for MDR1-selective chemotherapeutics: Primary screen using the parental adenocarcinoma cell KB-3-1. KB-3-1 viability, CellTiter-Glo ATP luminescence, 72 h. hit rate 1.4% among 400,000. Potency, µM (doses to about 46.1 µM), most hits filed as cytotoxic. AID 1347075, 2019; note: nearly all actives have a fitted effect of over 60% in size
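Cytotoxicity in the drug-sensitive parental line KB-3-1 was scored as loss of CellTiter-Glo luminescence following 72 h incubation with compound. Values come from curve fitting of normalized concentration-response data.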
HT1080-NT tox – qHTS for induction of synthetic lethality in tumor cells producing 2HG: qHTS for the HT-1080-NT fibrosarcoma cell line | HT-1080-NT fibrosarcoma viability, CellTiter-Glo ATP luminescence, 48 h | Potency, µM (doses to about 46.1 µM), most hits filed as cytotoxic | hit rate 1.6% among 360,000 | AID 686970, 2013;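 note: NT is the 2HG producing partner of a matched IDH1 knockdown line; nearly all actives have a fitted effect of over 55% in size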
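Viability by CellTiter-Glo luminescence after 48 h compound exposure at 37C of HT-1080-NT cells (750/well, RPMI, 5% FBS). % activity scaled between DMSO wells and medium-only wells, then curve-fitted and categorized by curve class.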
Numbers stand for hits; n = inactive; u = inconclusive; x = no result shown; ! = not confirmed by another sample; [ ] = another dose, or the depositor's remark. Calls come from the whole dose curve; as a rule, active = well fitted curve in the direction sought with a large enough effect; inconclusive = small, poorly fitted or top-dose-only effect, or another doubt; inactive = no such curve, though single readings can be large; an effect the other way counts as inactive or inconclusive.

SMILES	KB-V1 cytotox	HT1080 IDH1KD tx	MCF10A rereplic	SW480 rerep	KB-3-1 cytotox	HT1080-NT tox
CCC1(C2=NCCN2)Cc2ccccc2O1 (stereo unspecified)	n	n	u	12µM!	n	n
COc1cc2c(cc1O)C[C@H]1NCCc3cc4c(c-2c31)OCO4	n	u	18µM	u	u	u
CCOc1ccc2nc(NC(=O)c3cccn(Cc4ccccc4Cl)c3=O)sc2c1	u	x	x	x	n	x
O=C1[C@H]2[C@@H](C3CC3)N3C(=O)CN(CC4CC4)C(=O)[C@@]3(Cc3ccccc3)[C@H]2C(=O)N1c1ccccc1	n	n	n	n	n	n
O=C(/C=C/c1ccc2c(c1)OCO2)c1c(O)n(CCc2ccccc2)c(=O)[nH]c1=O	13µM	n	12µM	u	u	n
Cc1noc(C)c1CSCC(=O)Nc1ccc(C#N)c(Cl)c1	n	n	n	n	n	n
COc1ccc(NC2=CC(=O)CC(c3ccccc3)C2)c(OC)c1 (stereo unspecified)	2.6µM	2.5µM	n	n	u	3.5µM
Cc1cc(C)c(C)c(/C=C(/C#N)C(N)=S)c1C	n	u	u	u	n	u
CCN1c2nc3ccccn3c(=O)c2CC2(C(=O)N(C)C(=O)N(C)C2=O)C1C (stereo unspecified)	16µM	n	n	n	n	n
Oc1ccc(-[n+]2c(-c3ccccc3)cc(-c3ccccc3)cc2-c2ccccc2)cc1	n	21µM	u	n	n	12µM
CC[C@@]1(c2ccc(N)cc2)CCC(=O)NC1=O	x	x	n	n	x	x
CN(C)C(=O)Oc1ccnc2cc(Cl)ccc12	n	n	n	n	n	n
Cc1c(C(=O)c2cccc3ccccc23)c2cccc3c2n1[C@H](CN1CCOCC1)CO3	u	9.2µM	u	u	u	15µM
COc1ccc(CCNCc2ccc(F)cc2)cc1OC	n	n	n	n	n	n
N/C(=N\[N+](=O)[O-])N/N=C/c1ccc(O)cc1	u	n	n	n	n	n
Cc1cc(/C=C/c2cccc3sc(C)[n+](CCCCI)c23)ccc1N(CCCl)CCCl	n	x	x	x	n	x
COC(=O)C1=C(c2ccc(F)cc2OCc2ccccc2)C[C@@H]2CC[C@H]1N2C(=O)NCc1cccc(OC)c1	n	n	n	n	u	n
CN(C)c1ccc(/C=C/C=C/c2sc3ccccc3[n+]2C)cc1	n	u	n	n	10µM	21µM
Cc1nn(-c2ccccc2)c2c1P(=O)(O)/C(=C1\N(C)c3ccccc3C1(C)C)C=N2	n	n	12µM	n	n	n
C[N+]1([O-])[C@@H]2CC(OC(=O)[C@@H](CO)c3ccccc3)C[C@@H]1[C@H]1O[C@H]12 (stereo partly specified)	x	x	n	n	x	x
CCCCn1c(N)c(N(CC(C)C)C(=O)c2cc(Br)c(Br)s2)c(=O)[nH]c1=O	n	n	u	n	u	n
CC(=O)c1ccc(NC(=O)CSc2nc(=O)cc(N)n2-c2ccccc2)cc1	n	n	n	n[1.84 µM]	n	n
CCCC(=O)Nc1cc(C(=O)N2CCC3(CC2)OCCO3)ccc1S(=O)(=O)c1ccc(C)cc1	10µM	n	n	n	n	n
CCOC(=O)c1c(C)c(C(=O)Nc2cc(OC)ccc2OC)c(C)n1CC	n	7.1µM	u	u	n	7.1µM
COc1cc2nc(CN3CC=C(c4ccccc4)CC3)[nH]c(=O)c2cc1OC	u	n	2.9µM	u	7.3µM	n
SMILES	KB-V1 cytotox	HT1080 IDH1KD tx	MCF10A rereplic	SW480 rerep	KB-3-1 cytotox	HT1080-NT tox
NC(N)=Nc1ccc2[nH]c3c(c2c1)C[C@@]1(O)[C@H]2Cc4ccc(O)c5c4[C@@]1(CCN2CC1CC1)[C@H]3O5	n	16.4µM	u	u	u	14.6µM
CC[C@@]1(O)C(=O)OCc2c1cc1n(c2=O)Cc2cc3c(NC(=O)CN)cccc3nc2-1	n	1.8µM	u	u	n	2.3µM
CN(C)C(=O)Oc1ccc(Cl)c2cccnc12	n	n	n	n	n	n
COc1ccc(Cn2c(N)c(C(=O)NCc3ccco3)c3nc4ccccc4nc32)cc1	n	n	10µM	2.3µM	u	n
CC(C)(C)NCC1(CO)SC(N)=NC1=O (stereo unspecified)	n	n	21µM	u	n	n
CCCC1(CCC)C(=O)NC(=Nc2ccccc2)NC1=O	n	n	n	n	n	n
CCOC(=O)C(O)(c1ccc(N(CC)C(=O)OC)cc1)C(F)(F)F (stereo unspecified)	21µM	n	n	n	n	n
O=c1cccc2n1CC1CC2CN(Cc2c(F)cccc2Cl)C1 (stereo unspecified)	u	n	n	n	n	n
Cc1nn(-c2ccccc2)c2c1CC1(C(=O)N(C)C(=O)N(C)C1=O)C1CCCCN21 (stereo unspecified)	n	n	n	n[9.22 µM]	n	n
COP(=O)(OC)OC=C(Cl)Cl	x	x	12µM	13µM	x	x
COc1c(C)cc(C(=O)C2CCCN(Cc3cccc(O)c3)C2)cc1C (stereo unspecified)	n	n	6.5µM	n	n	n
CCCCCCC(=O)N/N=C/c1c(O)n(C(C)CC)c(=S)[nH]c1=O (stereo unspecified)	n	15µM	u	u	u	u
CCC(C)C1NC(=O)C(NC(=O)C(CC(C)C)N(C)C(=O)C2CCCN2C(=O)C(C)O)C(C)OC(=O)C(Cc2ccc(OC)cc2)N(C)C(=O)C2CCCN2C(=O)C(CC(C)C)NC(=O)[C@H](C)C(=O)[C@H](C(C)C)OC(=O)CC1O (stereo partly specified)	8.2µM	0.013µM	u	u	0.16µM	0.23µM
CC1CCC2(CC1)NC(=O)N(NC(=O)CCl)C2=O (stereo unspecified)	n	n	n	n	n	n
CCC(=NCCN1CCCCC1)c1c(O)n(C)c(=O)n(C)c1=O	n	n	n	n	n	n
CCOc1cc2c(cc1OCC)-n1cccc1C(c1ccc(C)cc1C)NC2 (stereo unspecified)	u	21µM	u	u	u	u
COc1ccc(-c2nnc(Nc3nc4c(OC)cccc4s3)o2)c(OC)c1	u	3.2µM	n	n	u	4µM
O=C(O)c1ccccc1O	n	n	n	u	n	n
